Screening results (PubChem BioAssay)
D2 PAM-1: D2 dopamine receptor (human) potentiation; potentiation, % at 10 µM; P14416; HEK293 T-REx D2, calcium flux, EC20 dopamine potentiation; hit rate 0.34% among 340,000; AID 485347;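 active = potentiation over 3 SD above the plate norm, cut at about 30% in these data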; note: 0% is about no effect
Target sequence (P14416 whole entry, looked up): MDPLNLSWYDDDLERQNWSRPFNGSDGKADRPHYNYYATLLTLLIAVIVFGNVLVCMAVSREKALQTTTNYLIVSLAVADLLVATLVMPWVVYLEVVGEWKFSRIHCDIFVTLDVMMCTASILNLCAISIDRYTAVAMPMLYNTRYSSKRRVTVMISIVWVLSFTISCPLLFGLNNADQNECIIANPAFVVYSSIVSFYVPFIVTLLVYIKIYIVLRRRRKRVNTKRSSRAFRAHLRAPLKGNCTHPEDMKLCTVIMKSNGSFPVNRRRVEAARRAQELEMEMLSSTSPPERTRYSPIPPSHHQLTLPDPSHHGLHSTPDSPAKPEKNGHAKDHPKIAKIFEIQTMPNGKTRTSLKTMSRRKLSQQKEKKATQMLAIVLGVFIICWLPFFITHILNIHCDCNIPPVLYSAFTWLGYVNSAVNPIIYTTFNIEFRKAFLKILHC
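Tetracycline-induced Hek293 Trex D2 cells, force-coupled to calcium, loaded with no-wash calcium dye. Compound added with 180 s kinetic read for agonism, then EC20 dopamine and a further 180 s read for potentiation.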
D2 ag-1: agonists of human D2 dopamine receptor; HEK293 T-REx D2 cells, calcium flux agonist mode; hit rate 0.53% among 340,000; activation, % at 2 µM; AID 485358;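 active = activation over 3 SD above normal in the single-dose calcium agonist read, cut at about 30% in these data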; note: 0% is about no effect
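Agonism is scored from calcium flux in a force-coupled, inducible HEK293 cell line expressing D2, read kinetically for 180 s after compound addition against dopamine controls.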
D2 PAM-2: positive allosteric modulators of human D2 dopamine receptor. hit rate 0.23% among 360,000. P14416. DiscoveRx D2 beta-arrestin cells, luminescence, 90 min; 100% = 57 uM dopamine signal. AID 624464. potentiation, % (no concentration beside the values); in the data active = potentiation above about 50%; inconclusive = mostly about 30% to 49%
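PathHunter D2 cells, attached overnight at 37 deg C, received compound in DMSO plus dopamine at EC20 (50 nM final) for 90 min at 37 deg C. Beta-arrestin recruitment was read as luminescence after 1 h with detection reagent at ambient temperature.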
D2 ag-2: agonists of human D2 dopamine receptor (beta-arrestin); P14416; DiscoveRx PathHunter D2 beta-arrestin, luminescence, 90 min; 100% = 57 uM dopamine signal; activation, % (concentration not given with the values); hit rate 0.084% among 360,000; AID 624465; in the data active = activation above about 40%; inconclusive = between about 15% and that limit
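Agonist mode: compounds alone added to overnight-plated D2 PathHunter cells for 90 min at 37 C, with 57 uM final dopamine (EC100) defining full response. Beta-arrestin recruitment detected by chemiluminescent reagent, read after 1 h at ambient temperature.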
D2 antag: antagonists of human D2 dopamine receptor; inhibition, % at 10 µM; HEK293 TREx D2 cells, calcium flux, dopamine EC80; hit rate 2% among 340,000; P14416; in the data active = inhibition above about 30%; inactive = below that, where a call was filed; note: 0% is about no effect
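Measurement of antagonist activity uses fluorescent calcium dye in inducible HEK293 T-REx D2 cells: 10 s baseline, compound addition with 180 s read, EC80 dopamine addition with a further 180 s read.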
D3 ag: D3 receptor agonism confirmed, beta-arrestin readout. shares compounds with D2 ag-1. DiscoveRx D3 beta-arrestin cells, luminescence, 90 min. Potency, µM (doses to about 76.9 µM), for inactives: at the highest dose activation, usual class: activators. hit rate 4% among 2,300. AID 720506;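 note: potency is the fitted concentration of half-maximal effect; 100% = dopamine control response; nearly all actives have a fitted effect of over 70% in size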
D2 ag-3: activates human D2 dopamine receptor in D3 counterscreen | shares compounds with D2 ag-1 | Potency, µM (series often up to 76.9 µM), inactives show at the top dose activation, usual class: activators | hit rate 5.9% among 2,300 | DiscoveRx PathHunter D2 beta-arrestin, luminescence, 90 min; response scale: percent relative to full dopamine signal | AID 720507; note: potency is the fitted concentration of half-maximal effect; % of control where 0% means no effect; nearly all actives have a fitted effect of over 70% in size
* = called active by the depositor; ? = inconclusive; . = no result given; ! = not active in a repeat. Most compounds without a hit are left out; they make up all but 2.4% or so of the library. Unless noted, calls come from the whole dose curve; as a rule, active = well fitted activation curve with a large enough effect; inconclusive = small, poorly fitted or top-dose-only effect; inactive = flat fitted curve, though single readings scatter.

SMILES	D2 PAM-1	D2 ag-1	D2 PAM-2	D2 ag-2	D2 antag	D3 ag	D2 ag-3
CCOc1ccc(NC(C)=O)cc1N	0	1	-6	4	-5	1%	1%
CCOc1cc(CN2CCN(c3ncccn3)CC2)ccc1OC	-36	78*	-5	?	77*	20%	?
CCN(CC)CCSc1nnc2c3ccccc3n(Cc3ccccc3)c2n1	-13	0	-26	-5	60*	-10%	-6%
Cc1cc(NC(=O)c2cccs2)ncc1NC(=O)c1cccc(F)c1	3	0	-2	-3	-17	.	.
O=C(Nc1cccc(Cl)c1)c1ccc(NCCCN2CCOCC2)c([N+](=O)[O-])c1	3	-2	-34	-2	-10	.	.
O=C(c1ccccc1Cl)N1CCNCC1	-2	-1	-5	-2	-8	.	.
COc1cccc(CN(C)C(=O)c2cccc(S(=O)(=O)N3CCN(Cc4ccccc4)CC3)c2)c1OC	0	2	-12	-3	0	29%	20%
CCOc1ccccc1CNC(=O)C1CCN(S(=O)(=O)c2ccc3c(ccn3C)c2)CC1	-8	-1	.	.	.	.	.
COc1ccc(-n2cc(C(=O)NCCc3cc(OC)ccc3OC)c3ccccc3c2=O)cc1	1	0	.	.	.	.	.
CC(=O)Nc1c(C)nn(-c2ccccc2)c1N1CCC(C(=O)Nc2cccc(C(F)(F)F)c2)CC1	-6	1	.	.	.	.	.
Cc1nn(-c2ccccc2)c2c1N(CC(=O)NCc1ccc(N(C)C)cc1)C(=O)CS2	10	0	.	.	.	.	.
OC(COC(c1ccccc1)c1ccccc1)CN1CCN(c2ccccn2)CC1 (stereo unspecified)	-19	77*	-15	13	78*	4.5µM*	?
COc1ccc(N2CC3=C(C2=O)C(c2ccc(Br)cc2)NC(=O)N3C)cc1 (stereo unspecified)	-1	9	.	.	.	.	.
CSc1ccc(C2c3[nH]c4ccccc4c3CCN2C(=O)CCC2CCCC2)cc1 (stereo unspecified)	3	1	.	.	.	.	.
CCN1CCN(c2ncnc3sc(C)c(-c4ccccc4)c23)CC1	.	18	12	?	-15	5%	18µM*
Cc1ncc(C[n+]2csc(CCO)c2C)c(N)n1	-13	55*!	-8	-4	68*!	0%	-5%
Cc1cccc2sc(NNC(=O)C3COc4ccccc4O3)nc12 (stereo unspecified)	-2	-1	5	7	10	.	.
CCOC(=O)C1CCN(C(=O)c2nn(-c3ccc(OC)c(Cl)c3)c(=O)c3c2c2ccccc2n3C)CC1	4	1	.	.	.	.	.
CC(=O)N1CCN(C(=O)COC(=O)COc2c(C)cc(C)cc2C)CC1	2	-1	-10	0	21	-5%	-1%
Cc1cc(C)c(NC(=O)CN2CCN(c3ccccn3)CC2)c(C)c1	-4	21	-4	8	21	4%	9%
CCCNC(=O)Nc1ccc2c(c1)N(C)C(=O)c1ccccc1S2	0	1	3	1	-5	.	.
COc1ccccc1C(=O)NCCn1cc(SCc2ccc(C)cc2)c2ccccc21	12	0	.	.	.	.	.
CN1CCc2c(sc(NC(=O)Cc3ccccc3)c2C#N)C1	-23	78*	14	5	70*	13%	?
O=C(NCCCN1CCN(c2ccccc2F)CC1)C1CCCN(S(=O)(=O)c2cnc[nH]2)C1 (stereo unspecified)	-19	68*	12	-2	65*	?	15%
CCCCN(C(=O)c1ccc(N2C(=O)c3ccccc3C2=O)cc1)c1c(N)n(CC(C)C)c(=O)[nH]c1=O	4	0	19	-2	-13	0%	27%
SMILES	D2 PAM-1	D2 ag-1	D2 PAM-2	D2 ag-2	D2 antag	D3 ag	D2 ag-3
O=C(c1ccc(Cl)cc1)N1CCN(CCOc2ccccc2)CC1	-22	74*	-2	?	76*	0.1µM*	25µM*
CN1CCc2c(sc(NC(=O)c3ccc(C(=O)c4ccccc4)cc3)c2C(N)=O)C1	-13	69*	-5	-1	37*	-9%	-1%
O=C(CN1CCN(c2ccccn2)CC1)Nc1ccccc1Br	-21	47*	10	?	38*	-3%	19%
CCc1ccc(OCC(O)CN2CCN(c3ccccc3)CC2)cc1 (stereo unspecified)	-13	74*	-12	?	109*	?	?
CCOc1ccc(NC(=O)CCN2CCN(c3ccccc3)CC2)cc1	-29	98*	-8	?	83*	?	?
O=C(CC1SC(=O)N(c2ccccc2)C1=O)Nc1ccc(Br)cc1 (stereo unspecified)	-3	0	-16	-7	-3	.	.
CCC(CC)c1nnc(NC(=O)c2cc(-c3ccccc3)nc3ccccc23)s1	.	.	-14	-1	.	-12%	-2%
COc1ccccc1CNC(=O)c1cc2cccc3c2n1CCS3	0	0	.	.	.	.	.
CCCN1CNC(=S)N(c2ccc(C(=O)OCC)cc2)C1	-4	0	3	-3	-1	.	.
O=C(CN1CCN(c2ccccc2)CC1)Nc1cccc(C(F)(F)F)c1	-31	2	-21	-1	21	.	.
CCOC(=O)COc1ccc(C)cc1C(=O)c1ccn2nc(-c3ccc(C)cc3)cc2n1	-5	1	.	.	.	.	.
COc1ccc([N+](=O)[O-])c(OC)c1C(=O)Nc1ccc(F)cc1F	1	0	-10	0	22	-6%	-2%
Nc1c(-c2nc(-c3ccccc3Cl)no2)nnn1-c1ccccc1F	-1	.	.	.	.	.	.
Cc1cc(NC(=O)COc2coc(CN3CCN(c4ccccc4)CC3)cc2=O)no1	.	.	0	15	.	3%	25%
O=S(=O)(c1ccc(NC(=S)N/N=C/c2c3ccccc3cc3ccccc23)cc1)N1CCOCC1	8	0	-12	2	24	29%	13%
O=C(c1cccc(NS(=O)(=O)c2ccc(Br)cc2)c1)N1CCN(c2ccccc2O)CC1	-10	1	-23	-5	3	9%	11%
O=C(CN1CCN(c2ccccn2)CC1)Nc1cc(F)ccc1F	-18	50*	2	11	22	15%	15%
